PubChem BioAssay (Tox21)
Unmarked numbers belong to inactive results. Inconclusive results are not listed. Entries that show only a call come without a potency. Active and inactive are the calls of the source. Unless noted, calls come from the whole dose curve; as a rule, active = well fitted curve in the direction sought with a large enough effect in the repeat runs; inconclusive = weak or mixed curves; inactive = no such curve, though single readings can be large; an effect the other way counts as inactive or inconclusive.

Experiments:
[1] = A CellTox Green Cytotoxicity Assay to monitor cytotoxicity in HEK293 cells - 32 hour (AID 1224881); note: nearly all actives have a fitted effect of over 40% in size; note: potency is the fitted concentration of half-maximal effect
Procedure, shortened: (§1)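 HEK293 cells premixed with CellTox Green dye were seeded at 600 cells/well and left 5 h at 37 C/5% CO2 before pin transfer of 23 nL compound in DMSO. Fluorescence from dye bound to dead-cell DNA was read during 40 h treatment.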

[2] = A CellTox Green Cytotoxicity Assay to monitor cytotoxicity in HepG2 cells - 0 hour (AID 1224882); note: nearly all actives have a fitted effect of over 35% in size; note: potency is the fitted concentration of half-maximal effect
Procedure, shortened: (§2)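 HepG2 cells were seeded together with the CellTox Green dye at 600 cells/well, left 5 h at 37 C/5% CO2, then given compounds in DMSO. Fluorescence from dye bound to dead-cell DNA was read repeatedly over 40 h of treatment at 37 C.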

[3] = A CellTox Green Cytotoxicity Assay to monitor cytotoxicity in HepG2 cells - 32 hour (AID 1224883); note: nearly all actives have a fitted effect of over 50% in size; note: potency is the fitted concentration of half-maximal effect
Procedure, shortened: as §2

[4] = A CellTox Green Cytotoxicity Assay to monitor cytotoxicity in HEK293 cells - 8 hour (AID 1224884); note: nearly all actives have a fitted effect of over 35% in size; note: potency is the fitted concentration of half-maximal effect
Procedure, shortened: as §1

[5] = qHTS RealTime-Glo MT Cell Viability Assay in HepG2 cells - 16 hour (AID 1224885); note: nearly all actives have a fitted effect of over 50% in size
Procedure, shortened: (§3)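 HepG2 suspension premixed with RealTime-Glo reagents is plated at 600 cells per well and left 5 h at 37 C/5% CO2. Compounds in DMSO then go in, and bioluminescence reflecting viable cell number is recorded over 40 h.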

[6] = qHTS RealTime-Glo MT Cell Viability Assay in HEK293 cells - 24 hour (AID 1224886); note: nearly all actives have a fitted effect of over 50% in size; note: potency is the fitted concentration of half-maximal effect
Procedure, shortened: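 Reads taken at 0, 8, 16, 24, 32 and 40 h from the same wells. HEK293 cells (600/well) carried RealTime-Glo reagents from seeding, with compound added after a 5 h settle at 37 C.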

[7] = qHTS RealTime-Glo MT Cell Viability Assay in HEK293 cells - 8 hour (AID 1224887); note: nearly all actives have a fitted effect of over 50% in size; note: potency is the fitted concentration of half-maximal effect
Procedure, shortened: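 HEK293 cells mixed with RealTime-Glo reagents (NanoLuc plus cell-permeant prosubstrate) at 600 cells/well, preincubated 5 h at 37 C/5% CO2, then given 23 nL compound in DMSO. Nonlytic luminescence from viable cells was read at 0, 8, 16, 24, 32 and 40 h.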

[8] = A CellTox Green Cytotoxicity Assay to monitor cytotoxicity in HEK293 cells - 16 hour (AID 1224888); note: nearly all actives have a fitted effect of over 35% in size; note: potency is the fitted concentration of half-maximal effect
Procedure, shortened: as §1

[9] = qHTS RealTime-Glo MT Cell Viability Assay in HepG2 cells - 0 hour (AID 1224889); note: nearly all actives have a fitted effect of over 50% in size
Procedure, shortened: as §3

[10] = qHTS assay to identify small molecule antagonists of the estrogen receptor alpha (ER-alpha) signaling pathway using the BG1 cell line in the presence of 0.1 nM 17-beta-estradiol - cell viability counter screen (AID 1259241); note: nearly all actives have a fitted effect of over 40% in size
Procedure, shortened: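 Viability in VM7Luc4E2 cells after 22 hr compound exposure under 0.1 nM 17beta-estradiol stimulation, by CellTiter-Fluor.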

[11] = qHTS assay to identify small molecule antagonists of the androgen receptor (AR) signaling pathway using the MDA cell line in the presence of 0.5 nM R1881 - cell viability counter screen (AID 1259242); note: nearly all actives have a fitted effect of over 45% in size
Procedure, shortened: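 MDA-kb2 cells (human breast carcinoma, stably carrying MMTV-luciferase reporter) were exposed to compounds with 0.5 nM R1881 (final) for 16 hr at 37C, 0% CO2; viability then read as live-cell protease fluorescence (CellTiter-Fluor, 30 min) in the same wells.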

[12] = target: Estrogen receptor (Homo sapiens) (UniProt P03372); test: qHTS assay to identify small molecule antagonists of the estrogen receptor alpha (ER-alpha) signaling pathway using the BG1 cell line in the presence of 0.1 nM 17-beta-estradiol (AID 1259244); note: nearly all actives have a fitted effect of over 50% in size
Procedure, shortened: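 VM7Luc4E2 cells (endogenous full-length ER-alpha, stable 4xERE-luciferase) were grown 5 days in phenol red-free medium with charcoal-stripped FBS, then exposed 22 h at 37C to compounds plus 0.1 nM (final) 17beta-estradiol; ONE-Glo luminescence read-out.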

[13] = qHTS assay to identify small molecule phospholipidosis (PLD) inducers (AID 1259344; active = well fitted curve in the direction sought with a large enough effect; an effect the other way counts as inactive or inconclusive; note: potency is the fitted concentration of half-maximal effect)
Procedure, shortened: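 HepG2 cells on collagen I, attached 4 h at 37 C, were co-treated with compound and LipidTOX Red dye for 24 h at 37 C, then fixed with paraformaldehyde plus Hoechst 33342 and imaged by high-content microscopy for phospholipid accumulation.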

[14] = qHTS assay to identify small molecule HDAC inhibitors (AID 1259364); note: top concentration of the series differs between compounds; nearly all actives have a fitted effect of over 45% in size
Procedure, shortened: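 Wild-type HCT-116 cells were plated overnight, exposed to compounds for 2 h at 37 °C, then given HDAC-Glo class I/II luminogenic reagent for 30 min at room temperature before luminescence was read.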

[15] = qHTS assay to identify small molecule HDAC inhibitors - cell viability counter screen (AID 1259365)
Procedure, shortened: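 Cytotoxicity was gauged in wild-type HCT-116 cells after a brief 2hr treatment with DMSO-dissolved compounds at 37C and 5% CO2, using CellTiter-Glo luminescence developed for 30min at room temperature.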

[16] = qHTS assay to identify small molecule antagonists of the sonic hedgehog signaling (Shh) pathway - cell viability counter screen (AID 1259367); note: nearly all actives have a fitted effect of over 55% in size
Procedure, shortened: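 NIH/3T3-derived Gli1-Luc reporter cells (2,000 per well) rested 4 hr at 37 C, then received DMSO compounds plus conditioned medium. After 23 hr of treatment, CellTiter-Fluor was added for 1 hr at 37C and fluorescence read.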

[17] = qHTS assay to identify small molecule agonists of the sonic hedgehog signaling (Shh) pathway (AID 1259368; calls by dose curve; note: series mostly up to about 92 µM; nearly all actives have a fitted effect of over 15% in size)
Procedure, shortened: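 NIH/3T3-derived 3T3Gli1-Luc cells carrying a stably integrated Gli1 response element–firefly luciferase reporter were plated, left 4 hr at 37 C, then given compounds in DMSO for 24 hr. Luminescence was read 30 min after adding luciferase reagent.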

[18] = A CellTox Green Cytotoxicity Assay to monitor cytotoxicity in HepG2 cells - 8 hour (AID 1224890); note: nearly all actives have a fitted effect of over 45% in size
Procedure, shortened: as §2

[19] = qHTS assay to identify small molecule agonists of the sonic hedgehog signaling (Shh) pathway - cell viability counter screen (AID 1259366); note: nearly all actives have a fitted effect of over 50% in size; note: potency is the fitted concentration of half-maximal effect
Procedure, shortened: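 Stable Gli1-Luc NIH/3T3 clone, 2,000 cells/well. Compound exposure 24hr at 37C. Read-out: CellTiter-Fluor fluorescence.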

[20] = target: Androgen receptor (Homo sapiens) (UniProt P10275); test: qHTS assay to identify small molecule antagonists of the androgen receptor (AR) signaling pathway using the MDA cell line in the presence of 0.5 nM R1881 (AID 1259243); note: nearly all actives have a fitted effect of over 50% in size
Procedure, shortened: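 MDA-kb2 human breast carcinoma cells carrying an MMTV-luciferase reporter (AR- and GR-responsive) were plated, rested 5 hr at 37C, dosed with compounds, then stimulated with 0.5 nM R1881 (final) for 16 hr; luminescence was read after ONE-Glo.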

Chain of Estrogen receptor (Homo sapiens) (P03372 whole entry, looked up): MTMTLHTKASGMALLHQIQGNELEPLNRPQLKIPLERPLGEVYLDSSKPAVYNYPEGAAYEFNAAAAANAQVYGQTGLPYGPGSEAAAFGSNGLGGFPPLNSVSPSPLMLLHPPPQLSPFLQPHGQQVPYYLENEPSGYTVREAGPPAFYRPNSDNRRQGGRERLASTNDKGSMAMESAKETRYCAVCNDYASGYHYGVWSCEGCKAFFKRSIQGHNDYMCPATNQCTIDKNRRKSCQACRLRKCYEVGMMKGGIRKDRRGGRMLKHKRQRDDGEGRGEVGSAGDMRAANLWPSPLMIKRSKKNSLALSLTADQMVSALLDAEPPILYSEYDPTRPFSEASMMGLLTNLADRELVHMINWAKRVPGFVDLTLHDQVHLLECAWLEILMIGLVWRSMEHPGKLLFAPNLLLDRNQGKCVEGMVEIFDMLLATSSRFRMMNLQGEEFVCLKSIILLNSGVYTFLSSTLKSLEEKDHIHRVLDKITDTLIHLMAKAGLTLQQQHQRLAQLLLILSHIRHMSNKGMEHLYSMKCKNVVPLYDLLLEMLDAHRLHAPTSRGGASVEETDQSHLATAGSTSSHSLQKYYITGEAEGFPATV
Chain of Androgen receptor (Homo sapiens) (P10275 whole entry, looked up): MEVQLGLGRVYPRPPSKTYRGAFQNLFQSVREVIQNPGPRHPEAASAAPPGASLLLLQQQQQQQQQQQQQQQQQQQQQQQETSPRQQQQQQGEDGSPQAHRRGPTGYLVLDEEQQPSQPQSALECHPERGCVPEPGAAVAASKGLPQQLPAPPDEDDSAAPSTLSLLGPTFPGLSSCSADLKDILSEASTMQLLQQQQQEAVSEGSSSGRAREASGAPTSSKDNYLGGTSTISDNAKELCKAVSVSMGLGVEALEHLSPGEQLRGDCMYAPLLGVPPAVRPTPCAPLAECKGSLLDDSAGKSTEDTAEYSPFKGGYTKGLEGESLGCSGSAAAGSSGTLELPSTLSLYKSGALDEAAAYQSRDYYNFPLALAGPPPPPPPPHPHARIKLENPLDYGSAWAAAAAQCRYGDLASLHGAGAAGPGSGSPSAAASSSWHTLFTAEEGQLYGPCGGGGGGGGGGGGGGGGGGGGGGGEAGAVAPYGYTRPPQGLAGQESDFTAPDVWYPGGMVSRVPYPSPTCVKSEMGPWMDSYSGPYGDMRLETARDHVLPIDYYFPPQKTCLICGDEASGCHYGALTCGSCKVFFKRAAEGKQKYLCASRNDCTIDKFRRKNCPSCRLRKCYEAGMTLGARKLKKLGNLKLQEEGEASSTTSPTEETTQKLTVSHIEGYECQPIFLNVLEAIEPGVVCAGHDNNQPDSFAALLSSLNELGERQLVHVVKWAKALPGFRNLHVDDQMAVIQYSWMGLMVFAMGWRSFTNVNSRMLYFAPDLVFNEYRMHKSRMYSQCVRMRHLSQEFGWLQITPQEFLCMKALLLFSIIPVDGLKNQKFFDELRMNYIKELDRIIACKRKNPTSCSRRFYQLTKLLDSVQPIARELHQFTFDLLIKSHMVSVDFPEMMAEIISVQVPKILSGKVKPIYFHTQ

Row | SMILES | Potency [1] | Potency [2] | Potency [3] | Potency [4] | Potency [5] | Potency [6] | Potency [7] | Potency [8] | Potency [9] | outcome [10] | Potency [11] | outcome [12] | Potency [13] | Potency [14] | outcome [15] | Potency [16] | outcome [17] | Potency [18] | Potency [19] | Potency [20]
1 | CC1(C)CO[C@@H](CC(=O)O)CN1 | inactive | inactive | inactive | inactive | inactive | inactive | inactive | inactive | inactive | inactive | inactive | inactive | inactive | inactive | inactive | inactive | inactive |  |  | 
2 | CC(C)NCC(O)c1ccc(NS(C)(=O)=O)cc1 (stereo not given) | inactive | inactive | inactive | inactive | inactive | inactive | inactive | inactive |  | inactive | inactive |  | inactive | inactive | inactive | inactive | inactive | inactive | inactive | 
3 | NC(=O)c1cn(Cc2c(F)cccc2F)nn1 | inactive | inactive | inactive | inactive | inactive | inactive | inactive | inactive | inactive | inactive | inactive |  | inactive | inactive | inactive | inactive |  |  | inactive | 
4 | CCN1CCC[C@H]1CNC(=O)c1c(O)c(Cl)cc(Cl)c1OC | inactive | inactive | inactive | inactive | inactive | inactive | inactive | inactive |  | inactive | inactive | inactive | inactive |  | inactive | inactive | inactive |  |  | 
5 | C=C1CC[C@H]2C[C@@H]1C2(C)C | inactive | inactive | inactive | inactive | inactive | inactive | inactive | inactive | inactive | inactive | inactive | inactive |  | inactive | inactive | inactive |  |  | inactive | 
6 | Cc1cccc(C)c1NC(=O)C(C)N (stereo not given) | 19 µM (active) | 21.3 µM (active) | 21.3 µM (active) | 19 µM (active) | inactive | inactive | inactive | 19 µM (active) | inactive | inactive | inactive | inactive | inactive | inactive | inactive | inactive |  |  | inactive | 
7 | Nc1ccccc1S(=O)(=O)O | inactive | inactive | inactive | inactive | inactive | inactive | inactive | inactive | inactive | inactive | inactive |  |  | inactive | inactive | inactive | inactive | inactive |  | 
8 | COc1ccc(CCN(C)CCCC(C#N)(c2cc(OC)c(OC)c(OC)c2)C(C)C)cc1OC (stereo not given) | inactive | inactive | inactive | inactive | inactive | 21.3 µM (active) | 21.3 µM (active) | inactive | inactive |  | inactive |  | 5.62 µM (active) | inactive | inactive |  | inactive | inactive | 15 µM (active) | 
9 | CC(C)=CCCC(C)CC(=O)O (stereo not given) | inactive | inactive | inactive | inactive | inactive | inactive | inactive | inactive | inactive | inactive | inactive |  |  | inactive | inactive | inactive | inactive | inactive | inactive | 
10 | COc1nc(N)nc2c1ncn2[C@@H]1O[C@H](CO)[C@@H](O)[C@@H]1O | inactive | inactive | inactive | inactive | inactive | inactive | inactive | inactive |  | inactive | inactive |  | inactive | inactive | inactive | inactive | inactive | inactive |  | 
11 | COC(=O)NN | inactive | inactive | inactive | inactive | inactive | inactive | inactive | inactive |  | inactive | inactive | inactive |  | inactive | inactive |  |  |  | inactive | 
12 | COc1ccc2c(c1)CCCC2=O | inactive | inactive | inactive | inactive | inactive | inactive | inactive | inactive | inactive | inactive | inactive | inactive |  | inactive | inactive | inactive | inactive |  | inactive | 
13 | CC(C)NC(=O)NC(C)C | inactive | inactive | inactive | inactive | inactive | inactive | inactive | inactive |  | inactive | inactive | inactive |  | inactive | inactive | inactive | inactive | inactive | inactive | inactive
14 | CN1N=C(C(N)=O)CCC1=O | inactive | inactive | inactive | inactive | inactive | inactive | inactive | inactive |  | inactive | inactive | inactive |  | inactive | inactive | inactive |  | inactive | inactive | inactive
15 | C[C@@H]1CCN(C(=O)[C@H](CCCN=C(N)N)NS(=O)(=O)c2cccc3c2NC[C@H](C)C3)[C@@H](C(=O)O)C1 | inactive | inactive | inactive | inactive | inactive | inactive | inactive | inactive |  | inactive | inactive | inactive | inactive |  | inactive | inactive | inactive | inactive |  | 
